Results taken from PubChem BioAssay (EPA / NIEHS).
Inconclusive results are not listed. The source made the active and inactive calls. Rule for the calls: active = hit-call score of the fitted dose curve at least 0.9, where 1 is the maximum; inconclusive = response in the unintended direction; inactive = score below 0.9.

Experiments:
[1] = TOX21_p53_BLA_p2_viability: Viability Assessment in the Tox21 HCT-116 p53 Agonism Beta-lactamase Assay, Phase 2 (AID 2283591);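 note: actives lower the ATP signal meaning cytotoxicity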
Procedure, shortened: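 Cytotoxicity readout: CellTiter-Glo ATP luminescence, 30 min at room temperature, after the beta-lactamase read. Cells were HCT116 exposed 16 h at 37C to compounds pin-transferred at 217-fold dilution from DMSO stocks.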

[2] = molecular target: Cellular tumor antigen p53 (Homo sapiens) (UniProt P04637); experiment: TOX21_p53_BLA_p2_ratio: Tox21 HCT-116 p53 Agonism Beta-lactamase Assay, Ratio, Phase 2 (AID 2283592)
Procedure, shortened: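 Gain-of-signal p53 agonism was scored from the beta-lactamase FRET ratio (460/530 nm, 405 nm excitation) in HCT116 cells treated 16 h at 37C, 5% CO2, with DMSO serving as negative control and baseline.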

[3] = TOX21_p53_BLA_p3_viability: Viability Assessment in the Tox21 HCT-116 p53 Agonism Beta-lactamase Assay, Phase 3 (AID 2283593);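 note: cells exposed to compound for 16 h before reading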
Procedure, shortened: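 Cellular ATP was quantified by CellTiter-Glo luminescence, read after 30 min at room temperature. Beforehand, HCT116 cells (4000/well) received compound 5 h post-seeding, 217-fold diluted from DMSO, then incubated 16 h at 37C.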

[4] = TOX21_p53_BLA_p5_viability: Viability Assessment in the Tox21 HCT-116 p53 Agonism Beta-lactamase Assay, Phase 5 (AID 2283600)
Procedure, shortened: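 After the 460/530 nm beta-lactamase measurement, the wells received an ATP-detection luciferase reagent; signal was read 30 min later at RT. Compound treatment lasted 16 h on cells pre-incubated 5 h post-seeding.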

[5] = molecular target: Cellular tumor antigen p53 (Homo sapiens) (UniProt P04637); experiment: TOX21_p53_BLA_p3_ratio: Tox21 HCT-116 p53 Agonism Beta-lactamase Assay, Ratio, Phase 3 (AID 2283596)
Procedure, shortened: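 HCT116 p53-bla cells (4000/well) given compound in DMSO (217-fold dilution) after 5 h, incubated 16 h at 37C. CCF4-AM substrate 2 h at room temperature; 460/530 nm emission ratio, gain fitted against DMSO.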

[6] = TOX21_p53_BLA_p4_viability: Viability Assessment in the Tox21 HCT-116 p53 Agonism Beta-lactamase Assay, Phase 4 (AID 2283597);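 note: hits lower the luminescence signal meaning cytotoxicity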
Procedure, shortened: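 Following a 16 h exposure at 37C, the treated HCT116 wells were first read for the FRET ratio. They were then lysed with CellTiter-Glo, and ATP luminescence was recorded after 30 min at room temperature.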

[7] = molecular target: Cellular tumor antigen p53 (Homo sapiens) (UniProt P04637); experiment: TOX21_p53_BLA_p5_ratio: Tox21 HCT-116 p53 Agonism Beta-lactamase Assay, Ratio, Phase 5 (AID 2283599)
Procedure, shortened: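 Beta-lactamase reporter ratio (blue 460 nm over green 530 nm, 405 nm excitation) after 2 h CCF4-AM loading, in HCT-116 cells exposed 16 h at 37 C to compounds pinned at 217-fold dilution. Increases relative to DMSO baseline scored.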

[8] = molecular target: Cellular tumor antigen p53 (Homo sapiens) (UniProt P04637); experiment: TOX21_p53_BLA_p4_ratio: Tox21 HCT-116 p53 Agonism Beta-lactamase Assay, Ratio, Phase 4 (AID 2283601)
Procedure, shortened: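 Signal is the blue/green (460nm/530nm) ratio of cleaved versus uncleaved CCF4-AM substrate, read after 2 h substrate loading. Cells were HCT116 carrying the p53-responsive beta-lactamase reporter, dosed 16 h at 37C, 5% CO2; CellTiter-Glo measured in parallel.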

[9] = molecular target: PGR (gene 5241) (UniProt P06401); experiment: TOX21_PR_BLA_Followup_Antagonist_ratio: Tox21 HEK293 Progesterone Receptor (PR) Antagonism Beta-lactamase Follow-Up Assay, Ratio (AID 2283934);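 note: PR-UAS-bla HEK293T cells stimulated with 1 nM R5020 agonist for 16 hr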
Procedure, shortened: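 Antagonist mode used 1 nM R5020 (final) as agonist on a beta-lactamase reporter line in HEK293T cells. Activity was taken from the substrate cleavage ratio after 16 hr exposure.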

[10] = TOX21_PR_BLA_Followup_Agonist_viability: Viability Assessment in the Tox21 HEK293 Progesterone Receptor (PR) Agonism Beta-lactamase Follow-Up Assay (AID 2283935);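 note: signal loss means lower viability so actives are cytotoxic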
Procedure, shortened: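 Multiplexed viability counter-screen: ATP-coupled luciferase signal measured after 30 min at room temperature, following 16 hr compound treatment of PR-UAS-bla HEK293T cells grown in charcoal-stripped serum.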

[11] = TOX21_PR_BLA_Followup_Antagonist_viability: Viability Assessment in the Tox21 HEK293 Progesterone Receptor (PR) Antagonism Beta-lactamase Follow-Up Assay (AID 2283936);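 note: hits lower the luminescence signal meaning cytotoxicity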
Procedure, shortened: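 PR-UAS-bla HEK293T cells (3,000/well, 2% charcoal-stripped FBS) given compound plus R5020 agonist, 16 h at 37C. CellTiter-Glo added after bla read, 30 min at room temperature; luminescence loss indicates cytotoxicity.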

[12] = molecular target: PGR (gene 5241) (UniProt P06401); experiment: TOX21_PR_LUC_Followup_Antagonist: Tox21 HEK293 Progesterone Receptor (PR) Antagonism Luciferase Follow-Up Assay (AID 2283938);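 note: curve fitted upward as signal gain over DMSO baseline despite antagonist label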
Procedure, shortened: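 Luminescence from ONE-Glo was measured 30 min after reagent addition, following 16 h exposure of HEK293-PR-A-luc cells (3,000/well, plated 5 h earlier) to DMSO-dissolved compounds at 37C; DMSO served as baseline.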

[13] = TOX21_PR_LUC_Followup_Antagonist_viability: Viability Assessment in the Tox21 HEK293 Progesterone Receptor (PR) Antagonism Luciferase Follow-Up Assay (AID 2283940)
Procedure, shortened: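 Cellular ATP, measured with luciferase-coupled CellTiter-Glo, served as the viability endpoint after HEK293-PR-A-luc cells were exposed to test compounds for 16 h at 37C.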

[14] = TOX21_PR_LUC_Followup_Agonist_viability: Viability Assessment in the Tox21 HEK293 Progesterone Receptor (PR) Agonism Luciferase Follow-Up Assay (AID 2283941);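 note: loss of signal means cytotoxicity so actives lower viability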
Procedure, shortened: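 Luminescent ATP quantitation (CellTiter-Glo) serves as the read-out; a drop flags cytotoxic compounds. Cells are HEK293-PR-A-luc grown in 10% charcoal-stripped FBS, plated 3,000/well, and exposed to compound for 16 h.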

[15] = molecular target: Thyroid hormone receptor alpha (Rattus norvegicus) + Thyroid hormone receptor beta (Rattus norvegicus) (UniProt P18113+P63059); experiment: TOX21_TR_LUC_GH3_Antagonist_Followup: Tox21 GH3 Thyroid Hormone Receptor Antagonism Luciferase Follow-Up Assay (AID 2283942)
Procedure, shortened: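 Confirmatory qHTS, antagonist mode: T3 (1.0 nM final) + test cpd, 15 conc, 92 uM–5nM final, GH3 rat pituitary line, 24 h, 37C. Luc reporter, RLU vs DMSO.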

[16] = molecular target: THRB (gene 7068) (UniProt P10828); experiment: TOX21_TRB_BLA_Antagonist_Followup_ratio: Tox21 Thyroid Hormone Receptor beta Antagonism Beta-lactamase (BLA) Follow-Up Assay, Ratio (AID 2283958)
Procedure, shortened: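 In this antagonist-mode follow-up, a stably integrated GAL4-TRβ LBD fusion drives a UAS-beta-lactamase reporter in HEK293T cells. Loss of ratio signal relative to DMSO after 18 h treatment indicates activity; parallel CellTiter-Glo flags cytotoxicity.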

[17] = molecular target: THRB (gene 7068) (UniProt P10828); experiment: TOX21_TRB_COA_Antagonist_Followup_ratio: Tox21 Thyroid Hormone Receptor beta Antagonism through Coactivator Recruitment Follow-Up Assay, Ratio (AID 2283967)
Procedure, shortened: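 Test compound was incubated with 5.0 nM GST-TRβ LBD in 0.10% BSA. Then 200 nM fluorescein-SRC-2 peptide and 2 nM terbium anti-GST antibody were added. TR-FRET (520:495 nm) was measured and normalized to DMSO and T3 controls.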

[18] = TOX21_TR_RXR_BLA_Antagonist_Followup_viability: Viability Assessment in the Tox21 Thyroid Hormone Receptor beta Retinoid X Receptor alpha (RXRa) Antagonism Beta-lactamase (BLA) Follow-Up Assay (AID 2283979)
Procedure, shortened: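 Follow-up compounds (11 concentrations, triplicate) were incubated 16 h at 37C/5% CO2 with HEK293T RXRa-bla cells seeded at 2,500/well in charcoal-stripped-serum medium. ATP content by CellTiter-Glo luminescence gave viability; curves fitted in both directions against DMSO.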

Measured: outcome

Chain of Cellular tumor antigen p53 (Homo sapiens) (P04637 whole entry, looked up): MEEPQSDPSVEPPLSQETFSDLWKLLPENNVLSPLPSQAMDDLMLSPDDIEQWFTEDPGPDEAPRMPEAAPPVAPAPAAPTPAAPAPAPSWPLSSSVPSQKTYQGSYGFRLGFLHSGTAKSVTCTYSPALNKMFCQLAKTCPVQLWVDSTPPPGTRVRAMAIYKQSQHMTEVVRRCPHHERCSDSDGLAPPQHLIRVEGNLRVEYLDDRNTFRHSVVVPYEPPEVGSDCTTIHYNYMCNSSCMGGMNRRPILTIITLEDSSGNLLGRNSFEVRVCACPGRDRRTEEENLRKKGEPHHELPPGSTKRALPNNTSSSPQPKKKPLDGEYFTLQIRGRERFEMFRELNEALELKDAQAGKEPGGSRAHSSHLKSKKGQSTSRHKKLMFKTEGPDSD
Chain of THRB (gene 7068) (P10828 whole entry, looked up, the tested form may be a part): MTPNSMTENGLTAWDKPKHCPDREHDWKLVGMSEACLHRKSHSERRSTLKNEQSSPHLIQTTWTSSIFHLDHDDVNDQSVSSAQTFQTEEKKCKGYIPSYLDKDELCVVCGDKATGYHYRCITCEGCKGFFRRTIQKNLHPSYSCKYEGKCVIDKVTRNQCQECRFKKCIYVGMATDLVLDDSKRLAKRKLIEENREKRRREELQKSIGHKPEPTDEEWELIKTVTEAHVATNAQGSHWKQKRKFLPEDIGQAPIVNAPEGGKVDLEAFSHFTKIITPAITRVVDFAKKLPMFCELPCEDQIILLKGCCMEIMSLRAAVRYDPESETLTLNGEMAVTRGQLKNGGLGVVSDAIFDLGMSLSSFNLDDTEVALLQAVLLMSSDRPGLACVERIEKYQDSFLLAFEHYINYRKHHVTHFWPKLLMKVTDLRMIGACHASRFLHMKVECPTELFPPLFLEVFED
Chain of PGR (gene 5241) (P06401 whole entry, looked up): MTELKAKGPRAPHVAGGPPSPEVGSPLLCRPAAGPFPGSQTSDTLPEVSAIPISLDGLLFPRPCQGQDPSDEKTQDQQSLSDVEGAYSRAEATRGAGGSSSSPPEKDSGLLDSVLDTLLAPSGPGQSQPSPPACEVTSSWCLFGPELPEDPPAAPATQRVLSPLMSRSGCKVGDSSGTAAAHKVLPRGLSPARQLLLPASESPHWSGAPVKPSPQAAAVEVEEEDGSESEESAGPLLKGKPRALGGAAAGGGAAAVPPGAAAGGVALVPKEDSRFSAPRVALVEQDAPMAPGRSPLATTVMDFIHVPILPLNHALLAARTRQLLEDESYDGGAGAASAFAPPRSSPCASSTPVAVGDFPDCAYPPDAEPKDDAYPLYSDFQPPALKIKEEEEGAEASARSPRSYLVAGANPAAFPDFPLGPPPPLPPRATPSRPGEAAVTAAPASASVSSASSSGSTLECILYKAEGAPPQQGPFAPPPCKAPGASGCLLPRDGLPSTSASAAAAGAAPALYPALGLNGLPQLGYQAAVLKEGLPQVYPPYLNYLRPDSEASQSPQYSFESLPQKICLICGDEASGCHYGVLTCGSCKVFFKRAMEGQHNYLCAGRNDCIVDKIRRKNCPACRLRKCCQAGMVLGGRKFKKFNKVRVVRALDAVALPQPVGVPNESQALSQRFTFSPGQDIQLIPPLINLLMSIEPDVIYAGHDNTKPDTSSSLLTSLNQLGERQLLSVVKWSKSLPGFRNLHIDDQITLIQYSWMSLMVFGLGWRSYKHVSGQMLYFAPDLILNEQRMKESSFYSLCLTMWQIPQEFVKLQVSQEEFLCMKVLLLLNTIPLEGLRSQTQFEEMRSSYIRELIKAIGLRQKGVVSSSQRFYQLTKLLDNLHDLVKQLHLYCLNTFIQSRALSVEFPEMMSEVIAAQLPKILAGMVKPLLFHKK

N#CC(C#N)=C(C#N)C#N
inactive: [1] | [2] | [3] | [4]

CCCCCCCCCCCOC(=O)c1ccccc1C(=O)OCCCCCCCCCCC
inactive: [1] | [2] | [5] | [6] | [7] | [4] | [8]

CC(=O)[C@H]1CC[C@H]2[C@@H]3CC[C@H]4C[C@](C)(O)CC[C@]4(C)[C@H]3CC[C@]12C
inactive: [1] | [2] | [3] | [7] | [8]

CC(Cl)CCl (stereo unspecified)
inactive: [1] | [2] | [5] | [6] | [7] | [4] | [8]

OP(O)c1ccccc1
inactive: [1] | [2] | [5] | [7] | [4] | [8]

C#C[C@]1(O)C=C[C@H]2[C@@H]3CCC4=CC(=O)CC[C@@H]4[C@H]3CC[C@@]21CC
inactive: [1] | [2] | [5] | [7] | [8]

c1ccc(OCC2CO2)cc1 (stereo unspecified)
inactive: [1] | [2] | [5] | [6] | [4] | [8]

O=c1oc2ccccc2c(O)c1C1CCCc2ccccc21 (stereo unspecified)
inactive: [1] | [2] | [5] | [7] | [4]

CCN(CC)Cc1nccn1-c1ccc([N+](=O)[O-])cc1C(=O)c1ccccc1Cl
inactive: [1] | [2] | [6] | [7] | [4]

Clc1cc2c(cc1Cl)Oc1cc(Cl)c(Cl)cc1O2
inactive: [1] | [2] | [6] | [7]

O=C1CCCCC1CN1CCCCC1 (stereo unspecified)
inactive: [1] | [2] | [5] | [6] | [8]

NC1=NC(=O)C(c2ccccc2)O1 (stereo unspecified)
inactive: [1] | [2] | [5] | [4] | [8]

CC(Cc1ccccc1)NCCn1cnc2c1c(=O)n(C)c(=O)n2C (stereo unspecified)
inactive: [1] | [2] | [5] | [7] | [8]

C[C@]12C=CC(=O)C=C1CC[C@@H]1[C@@H]2CC[C@]2(C)OC(=O)CC[C@@H]12
inactive: [1] | [2] | [5] | [7] | [4] | [8]

C[C@H]1[C@@H]2Cc3ccc(O)cc3[C@@]1(C)CCN2C
inactive: [1] | [2] | [5] | [7] | [4] | [8]

CCCC(=O)Cl
inactive: [1] | [2] | [5] | [6] | [4]

NCCOS(=O)(=O)O
inactive: [1] | [2] | [5] | [7] | [4] | [8]

CNP(=O)(OC)Oc1ccc(C(C)(C)C)cc1Cl (stereo unspecified)
inactive: [1] | [2] | [5] | [7] | [4] | [8]

C=CCOCC1CO1 (stereo unspecified)
inactive: [1] | [2] | [5] | [6] | [4]

CCOP(=S)(OCC)Oc1ncn(-c2ccccc2)n1
inactive: [1] | [2] | [5] | [6] | [4] | [8]

ClCc1ccc(Cl)cc1Cl
inactive: [1] | [2] | [5] | [7] | [4]

CC[C@@H](CO)NC(=O)[C@@H]1C=C2c3cccc4[nH]cc(c34)C[C@H]2N(C)C1
inactive: [1] | [2] | [5] | [6] | [4] | [8]

CC(=O)C1CCOC1=O (stereo unspecified)
inactive: [1] | [2] | [5] | [7] | [4] | [8]

CC[C@H]1C[C@H]2[C@@H]3CCC4=CC(=O)CC[C@@H]4[C@H]3CC[C@]2(C)[C@H]1O
not listed: [3] | [7]
inactive: all other assays above

CCCN1CCC[C@@H]2Cc3nc(N)ncc3C[C@H]21
inactive: [1] | [2] | [6]

CNC(=O)Oc1cc(C)c(N(C)C)c(C)c1
inactive: [1] | [2] | [5] | [7] | [8]

COc1cc(CCN)cc(OC)c1OC
inactive: [1] | [2] | [6] | [7] | [4]

C=CC(C)(CCC=C(C)C)OC(=O)c1ccccc1N (stereo unspecified)
inactive: [1] | [2] | [5] | [7] | [4] | [8]

COCCC#N
inactive: [1] | [2] | [5] | [6] | [4] | [8]

O=C(O)/C=C/C(=O)O
inactive: [1] | [2] | [5] | [7] | [4] | [8]

CCC1(c2ccccc2)C(=O)NC(=O)N(C)C1=O (stereo unspecified)
inactive: [1] | [2] | [5] | [4]

[2H]C([2H])([2H])[C@H](N)Cc1ccccc1
inactive: [1] | [2] | [5] | [4]
